This is a sample that favours compounds with a hit; in the whole collection about 19% have one here.
DT40 TDP1 no CPT – qHTS for Inhibitors of human tyrosyl-DNA phosphodiesterase 1 (TDP1): qHTS in cells in absence of CPT; Potency, µM (titrated, usually from 46.2 µM), for inactives: at the top dose activity change, negative = growth inhibition, hits mostly inhibitors; actives 15% (n = 420,000); DT40 Tdp1-/- hTDP1 cells, no CPT, ATP luminescence, 48 h; AID 686978, 2013; further: nearly all actives have a fitted effect of over 55% in size
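A cellular qHTS used chicken DT40 cells lacking endogenous Tdp1 but carrying stably transfected human TDP1. Compounds were applied without camptothecin, and cell growth kinetics were judged by ATP-dependent luminescence after ≥48 hr.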
KB-V1 MDR tox – KB-V1 MDR subline cytotoxicity | KB-V1 MDR cells viability, CellTiter-Glo, 72 h | Potency, µM (series often up to 46.1 µM), usual class: cytotoxic | actives 3.4% (n = 400,000) | AID 1347076; further: nearly all actives have a fitted effect of over 60% in size
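Cytotoxicity toward P-gp-expressing KB-V1 cells was determined as loss of CellTiter-Glo luminescence after 72 h at 37 degrees C. Compounds were tested in quantitative HTS format across a concentration range, with curves fitted to normalized data.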
TDP1 cell CPT – DT40-hTDP1 cell growth loss with CPT. chicken DT40 Tdp1-/-;hTDP1 cells + 20 nM CPT, ATP luminescence, 48 h. Potency, µM (doses to about 46.2 µM), inactives show at the top dose activity change, negative = growth inhibition, usual class: inhibitors. actives 12% (n = 420,000). AID 686979; further: nearly all actives have a fitted effect of over 55% in size
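Chicken DT40 Tdp1-/- cells stably complemented with human TDP1 were seeded at 400 cells/well in medium containing 20 nM camptothecin, exposed to pin-transferred compounds, and grown at 37 °C for at least 48 hr. Viability was read as ATP luminescence.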
HT1080 IDH1KD tx – HT-1080 IDH1 knockdown cell toxicity (counter line); HT-1080 IDH1 knockdown viability, ATP luminescence, 48 h; Potency, µM (series often up to 46.1 µM), for the others: top-dose activity, negative = toxicity, usual class: cytotoxic; actives 2% (n = 360,000);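 further: 0% = DMSO wells and -100% = cell-free medium wells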
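Luminescent ATP read-out (CellTiter-Glo, 10 min at room temperature) after 48 h compound exposure at 37 °C gave viability of IDH1-knockdown HT-1080 cells. Activity was normalised to DMSO and cell-free wells, then fitted as concentration-response curves.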
KB-3-1 cytotox – kills parental KB-3-1 adenocarcinoma cells; actives 1.4% (n = 400,000); Potency, µM (highest dose often 46.1 µM), actives largely listed as cytotoxic; KB-3-1 viability, CellTiter-Glo ATP luminescence, 72 h; AID 1347075; further: nearly all actives have a fitted effect of over 60% in size
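Multi-concentration cytotoxicity screen in KB-3-1 cells grown in DMEM lacking phenol red with 10% FBS. After 72 h at 37 °C with compound, ATP-dependent luminescence was recorded.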
HT1080NT lethal – kills 2HG-producing HT-1080-NT fibrosarcoma cells. actives 1.6% (n = 360,000). AID 686970. Potency, µM (top dose mostly 46.1 µM), inactives show at the highest dose activity, negative = less viability, usual class: cytotoxic. HT-1080-NT fibrosarcoma viability, CellTiter-Glo ATP luminescence, 48 h;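 further: NT is the 2HG producing partner of a matched IDH1 knockdown line; 0% = DMSO-treated cells and -100% = media-only wells without cells; nearly all actives have a fitted effect of over 55% in size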
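Fibrosarcoma NT cells, 750 per well in 5% FBS RPMI, were exposed to compound for 48 hours. Viability: CellTiter-Glo luminescence.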
The depositor's hits bear a star; i = inactive; ? = inconclusive; nt = not tested or not shown; [ ] = another dose, or the depositor's remark. The call rests on the fitted dose curve; in most records, active means well fitted curve in the direction sought with a large enough effect; inconclusive means small, poorly fitted or top-dose-only effect, or another doubt; inactive means no such curve, though single readings can be large; an effect the other way counts as inactive or inconclusive. Unless noted, on the % scale 0 is the no-effect control and ±100 the full control effect; potency means the concentration at half of the fitted maximal effect.

SMILES	DT40 TDP1 no CPT	KB-V1 MDR tox	TDP1 cell CPT	HT1080 IDH1KD tx	KB-3-1 cytotox	HT1080NT lethal
NS(=O)(=O)c1ccc(NC(=O)CSc2nc3ccccc3n2-c2ccccc2)cc1	?	i	?	-18%	i	?
CCC(=O)NC(Cc1ccccc1)c1nc2ccccc2[nH]1 (stereo not given)	0%	i	7%	1%	i	5%
CCOC(=O)C1CCN(Cc2ccc(F)c(Br)c2)CC1	1%	?	-26%	-6%	i	-1%
CC(Oc1ccc2c3c(c(=O)oc2c1)CCCC3)C(=O)NCCN1CCOCC1 (stereo not given)	2%	i	-25%	1%	i	1%
O=C(NC(c1ccc2c(c1)OCO2)c1ccccn1)C1CCN(CCOc2ccc(Cl)cc2Cl)CC1 (stereo not given)	?	i	?	?	i	?
COc1cc(C(=O)NC(=S)Nc2ccc(Cc3ccncc3)cc2)cc(OC)c1OC	?	i	?	7%	i	-9%
CCC(C)[C@H](NC(=O)N1CC(=O)Nc2ccccc21)C(=O)N1CCC[C@H]1C(=O)O (stereo not given in full)	-7%	i	-10%	1%	i	2%
CCOC(=O)CNC(=O)C1c2ccccc2Oc2ccccc21	0%	i	1%	2%	i	-2%
COc1ccc(-n2cc3ccc([N+](=O)[O-])cc3n2)cc1	29µM*	?	?	-11%	5.8µM*	-9%
COc1ccc(C2NC(=O)NC(C)=C2C(=O)Nc2cc(C)cc(C)c2)c(OC)c1 (stereo not given)	-1%	i	-19%	nt	i	nt
CCCCC(=O)OCC(=O)Nc1cccc(S(=O)(=O)NC2=NCCCCC2)c1	-6%	i	2%	22%	i	28%
CC(=O)c1ccc(NC(=O)CCCc2nc(-c3cccc(C)c3)no2)cc1	21µM*	i	-29%	nt	i	nt
CCCCNC(=O)C[C@@H]1C[C@@]2(C(=O)OCC)CCCC=C2N(Cc2ccc(Cl)cc2Cl)C1=O	-92%	9.2µM*	21µM*	-29%	?	?
CCOC(=O)C1=NN(c2ccccc2)C2(S1)SC(C(C)=O)=C(C)N2c1ccccc1 (stereo not given)	15µM*	?	?	-17%	?	-29%
COc1cccc(C2c3cc4c(cc3OC(N3CCOCC3)C2C)OCO4)c1O (stereo not given)	8.2µM*	?	-91%	?	?	?
Cc1cc2c(c(/C=C/C(=O)c3ccccc3)c1)OC1(C=C2)Oc2ccccc2C(=O)N1C (stereo not given)	26µM*	?	?	?	16µM*	?
Cc1cccc(/C(N)=N/OC(=O)c2ccoc2C)c1	?	?	0.65µM*	16µM*	?	?
Cc1cc(C)c2[nH]c(=O)c(C(c3nnnn3Cc3ccc4c(c3)OCO4)N3CCC(C)CC3)cc2c1 (stereo not given)	16µM*	i	?	12%	i	16%
CCOCCCN1C(=O)CN(C2CCC(C)CC2)C(=O)C1c1ccc(C)cc1 (stereo not given)	2.3µM*	?	?	-12%	i	-6%
COc1cccc(C2c3cc4c(cc3OC(C)(N3CCCC3)C2C)OCO4)c1O (stereo not given)	10µM*	16µM*	13µM*	?	?	?
CC(C)(C)c1ccc(C(=O)N2CCC2(C)C(=O)Nc2cccc3ncccc23)cc1 (stereo not given)	21µM*	i	23µM*	-28%	i	-7%
CC(O)CNc1nc2sc3c(c2c(=O)n1CCc1ccccc1)CCCCC3 (stereo not given)	16µM*	i	23µM*	?	i	?
COC(=O)C1=C(C)Nc2nc3ccccc3n2C1c1ccccc1F (stereo not given)	?	?	?	-6%	i	-6%
O=C(CSc1nc(=O)n(Cc2ccccn2)c2c1CCC2)Nc1cccc(Cl)c1	?	i	?	nt	i	nt
Cn1c(SCC(=O)N2CCN(c3ccccc3)CC2)nnc1-c1ccco1	-2%	i	-20%	0%	i	6%
SMILES	DT40 TDP1 no CPT	KB-V1 MDR tox	TDP1 cell CPT	HT1080 IDH1KD tx	KB-3-1 cytotox	HT1080NT lethal
Cn1nc(C(F)(F)F)c(C#N)c1N1CCN(c2ccccn2)CC1	?	i	-23%	7%	i	4%
CCN1C(=O)[C@H]2[C@@H](c3ccc(OC)cc3)N[C@]3(CCCN(Cc4ccc(Br)cc4)C3=O)[C@H]2C1=O	26µM*	i	-8%	-4%	i	-9%
Cc1ccc(-c2nc3ccccc3s2)cc1S(=O)(=O)N1CCCC1	?	i	13µM*	10µM*	i	-41%
COc1ccc(S(=O)(=O)N2CCCCCC2)cc1C(=O)N(C)Cc1cccs1	-21%	?	-19%	-23%	i	-3%
O=C(Nc1ccccc1N1CCCC1)C1CCN(S(=O)(=O)c2ccc(F)cc2)CC1	?	8.2µM*	?	0%	?	1%
CCCCCCN1C[C@@H](O)[C@H](n2cc(-c3ccc(F)cc3)nn2)C[C@@H]1c1ccc(C)cc1	21µM*	i	?	7%	i	8%
Cc1ccccc1Cn1c(=O)n(Cc2ccco2)c(=O)c2ccccc21	?	?	15µM*	0%[9.24 µM]	i	-13%
COc1[nH]c(/N=C/c2ccco2)c(C#N)c1C#N	?	i	16µM*	nt	?	nt
CC1CCc2nc(NC(=O)CN3CCN(Cc4ccc5c(c4)OCO5)CC3)sc2C1 (stereo not given)	16µM*	i	18µM*	?	?	?
O=C(CSc1nnc(Cn2nnc3ccccc32)o1)N(Cc1ccc(F)cc1)c1ccccc1	7.1µM*	?	7.3µM*	?	5.2µM*	0.28µM*
O=C(Nc1nc(-c2cccs2)c(-c2cccs2)s1)C1(c2ccccc2)CC1	?	18µM*	?	-11%	i	0%
CCC(=O)N1c2ccccc2CC1C(=O)NCCc1cc(OC)c(OC)c(OC)c1 (stereo not given)	-14%	i	-16%	nt	i	nt
O=C(COC(=O)c1ccc2ccccc2c1)NCc1ccccc1	-2%	?	-6%	7%	i	0%
CCOC(=O)c1c(CN2CCN(c3ccccc3)CC2)oc2ccc(O)cc12	?	i	?	-17%	i	-16%
CCOc1ccc(CNC(=O)Cc2ccc(NC(=O)N3CCCCc4ccccc43)cc2)cc1OC	?	i	?	nt	i	nt
Cc1ccc(C(=O)N2CC(C)SC2=Nc2cccc(S(=O)(=O)N(C)C)c2)cc1 (stereo not given)	?	i	29µM*	-11%	i	-2%
COc1ccc(NC(=O)C2(C)Cc3c(-c4ccccc4)ccnc3O2)cc1OC (stereo not given)	?	?	?	-21%	i	-1%
CCOCN(C(=O)CSc1nc2ccccc2[nH]1)c1c(C)cccc1CC	23µM*	i	15µM*	nt	i	nt
CCOC(=O)c1c(C)n(-c2ccccc2)c2ccc(OCCN(C)C)cc12	?	i	?	?	i	?
